This passage reports growth results from PubChem BioAssay (NCI).

Test in all cases: NCI-60 one-dose screen, 48 h (100 = growth as untreated, 0 = no growth, -100 = all killed)
One test has as its system NCI-H23 lung. The settings on record: 10 µM unless noted.
The next test relates to NCI-H226 lung. The note with it: 10 µM unless noted.
A further test has as its system NCI-H322M lung. The note with it: 10 µM unless noted.
For the next test, the system named is HOP-62 NSCLC. The note with it: 10 µM unless noted.
In the next test the test system is NCI-H460 lung. The settings on record: 10 µM unless noted.
Another test deals with HOP-92 NSCLC. The note with it: 10 µM unless noted.
For the next test, the system named is NCI-H522 lung. The note with it: 10 µM unless noted.
A further test has as its system A549/ATCC NSCLC. The note with it: 10 µM unless noted.
The subject of another test is 786-0 renal. The note with it: 10 µM unless noted.
In a further test the test system is COLO 205 colon. The settings on record: 10 µM unless noted.
The test system of the next test is DU-145 prostate. The settings on record: 10 µM unless noted.
For another test, the system named is K-562 leukemia. The note with it: 10 µM unless noted.
Another test concerns MALME-3M melanoma. The settings on record: 10 µM unless noted.
The subject of a further test is MDA-MB-231 breast. The note with it: 10 µM unless noted.
The next test has as its system RXF 393 renal. The settings on record: 10 µM unless noted.
The subject of the next test is SF-268 CNS. The settings on record: 10 µM unless noted.
The test system of another test is SF-295 CNS. The settings on record: 10 µM unless noted.
The test system of the next test is SF-539 CNS. The note with it: 10 µM unless noted.
The test system of a further test is UACC-257 melanoma. The settings on record: 10 µM.
The test system of the next test is M14 melanoma. The settings on record: 10 µM unless noted.

SMILES strings stand for the structures. Compounds without any hit were thinned out: in the full panel of roughly 83,000, 20% have a hit.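 Treatment: one concentration, 48 hours, 96-well format. Scoring: percent growth, with anything below 10 considered active.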 Values without a mark were called inactive. Active and inactive are the calls of the source.

For `O=C1Nc2ccc(Br)cc2C1=N/C=c1\[nH]c(=O)/c(=C/c2ccc(Cl)cc2)s1`, the growth was 97.8% in the test with NCI-H23 lung; 98.3% with NCI-H226 lung; 93.2% with NCI-H322M lung; 84.1% with HOP-62 NSCLC; 101% in the test on NCI-H460 lung; 83.2% with HOP-92 NSCLC. Further, the growth was 89.3% in the test on NCI-H522 lung; 85.3% with A549/ATCC NSCLC; 90.6% with 786-0 renal; 102% in the test on COLO 205 colon; 102% with DU-145 prostate; 81% with K-562 leukemia. Besides, the growth in the test with MALME-3M melanoma is 93.6%; in the test with MDA-MB-231 breast, 88.6%; in the test on RXF 393 renal it was 94.9%; with SF-268 CNS it was 95.2%; in the test with SF-295 CNS, 96.5%; in the test on SF-539 CNS, 90.7%. Further, the growth is 95.7% in the test on UACC-257 melanoma and 101% with M14 melanoma.

For the compound `COc1cc2c3c(c(=O)oc2cc1OS(=O)(=O)c1ccc(C(F)(F)F)cc1)CCCCC3`, the growth in the test on NCI-H23 lung was 76.8%; in the test on NCI-H226 lung, 77.8%; in the test on NCI-H322M lung it was 84.9%; with HOP-62 NSCLC it was 64%; with NCI-H460 lung it was 89.9%; with HOP-92 NSCLC it was 56.8%. Also, the growth in the test on NCI-H522 lung was 71.6%; in the test with A549/ATCC NSCLC, 75.4%; in the test with 786-0 renal it was 72.2%; with COLO 205 colon, 93.1%; with DU-145 prostate it was 82.4%; with K-562 leukemia it was 97.3%. The growth in the test with MALME-3M melanoma was 72.1%; with MDA-MB-231 breast it was 68.6%; in the test on RXF 393 renal it was 30.1%; with SF-268 CNS it was 93.4%; in the test with SF-295 CNS it was 81.9%; in the test on SF-539 CNS, 64.9%. Besides, the growth was 95.6% in the test on UACC-257 melanoma and 83.7% with M14 melanoma.

Take `COc1ccc(Cn2c(SC)nc(=O)n(Cc3ccc(Cl)cc3)c2=O)cc1`: the growth with NCI-H23 lung was 93.7%; in the test on NCI-H226 lung, 106%; in the test with NCI-H322M lung, 90.2%; in the test with HOP-62 NSCLC it was 94.6%; in the test with NCI-H460 lung, 103%; in the test on HOP-92 NSCLC, 90%. In addition, the growth in the test with NCI-H522 lung is 93.9%; with A549/ATCC NSCLC, 87.9%; in the test on 786-0 renal, 98.7%; with COLO 205 colon, 98.8%; with DU-145 prostate it was 103%; with K-562 leukemia it was 92.6%. Besides, the growth was 95.1% in the test with MALME-3M melanoma; 99.4% in the test on MDA-MB-231 breast; 107% with RXF 393 renal; 94.1% in the test with SF-268 CNS; 59.7% with SF-295 CNS; 106% with SF-539 CNS. Further, the growth with UACC-257 melanoma is 102%; with M14 melanoma it was 98.6%.

Turning to `COc1ccc(/C=N/NC(=O)Cn2c(Cc3cccc4ccccc34)nc3ccccc32)cc1`, the growth with NCI-H23 lung is 90.3%; in the test with NCI-H226 lung it was 92.7%; with NCI-H322M lung it was 84.5%; in the test with HOP-62 NSCLC it was 89.3%; in the test with NCI-H460 lung, 106%; with HOP-92 NSCLC, 101%. Further, the growth in the test with NCI-H522 lung is 77.7%; with A549/ATCC NSCLC it was 95%; in the test on 786-0 renal, 102%; in the test on COLO 205 colon, 106%; in the test with DU-145 prostate, 105%; in the test with K-562 leukemia, 89.4%. Also, the growth was 92.4% in the test on MALME-3M melanoma; 91.2% with MDA-MB-231 breast; 109% with RXF 393 renal; 95.6% in the test on SF-268 CNS; 88.9% with SF-295 CNS; 90.7% in the test with SF-539 CNS. Further, the growth is 99.4% with UACC-257 melanoma and 105% with M14 melanoma.

As to `O=C(O)c1cn(C2CC2)c2cc(N3CCN(S(=O)(=O)c4ccc(Cl)c(Cl)c4)CC3)c(F)cc2c1=O`, the growth with NCI-H23 lung was 1.76% (active); in the test on NCI-H226 lung it was 41.4%; in the test on NCI-H322M lung, 21.3%; in the test on HOP-62 NSCLC it was 15.2%; with NCI-H460 lung, 5.77% (active); in the test with HOP-92 NSCLC, 12.2%. Besides, the growth with NCI-H522 lung was -21.4% (active); with A549/ATCC NSCLC, 6.02% (active); in the test with 786-0 renal, 27.8%; with COLO 205 colon it was -68.4% (active); in the test with DU-145 prostate it was 17.2%; in the test with K-562 leukemia, 16.9%. Moreover, the growth with MALME-3M melanoma is -1.09% (active); with MDA-MB-231 breast it was 36.6%; with RXF 393 renal it was 29.1%; in the test on SF-268 CNS it was 19.6%; with SF-295 CNS, -7.27% (active); in the test on SF-539 CNS, 11.4%. Moreover, the values for the growth in the test on UACC-257 melanoma and in the test with M14 melanoma were 8.87% (active) and 18.5%, respectively.

Take `O=C(Nc1ccc(Cl)cc1)c1cc(-c2ccc(F)cc2)c2sc(=O)[nH]c2n1`: the growth in the test with NCI-H23 lung is 5.26% (active); in the test with NCI-H226 lung, 11.6%; in the test on NCI-H322M lung, 13.2%; with HOP-62 NSCLC it was 6.64% (active); in the test on NCI-H460 lung, 1.4% (active); in the test on HOP-92 NSCLC it was -24.2% (active). The growth with NCI-H522 lung was 3.59% (active); in the test on A549/ATCC NSCLC, 12.2%; in the test on 786-0 renal, 14.5%; in the test on COLO 205 colon it was 8.8% (active); with DU-145 prostate, 24.2%; in the test on K-562 leukemia it was 10.6%. For the same compound, the growth with MALME-3M melanoma was 4.01% (active); in the test with MDA-MB-231 breast, 5.74% (active); in the test with RXF 393 renal, 5.27% (active); in the test on SF-268 CNS it was 23.6%; with SF-295 CNS, 9.57% (active); in the test on SF-539 CNS it was -4.01% (active). Further, the growth with UACC-257 melanoma was -8.82% (active); with M14 melanoma, 13.9%.

As to `Oc1ccc(Cl)cc1-c1cc(-c2ccc(Cl)cc2)n[nH]1`, the growth in the test with NCI-H23 lung was 49.8%; with NCI-H226 lung, 64.4%; in the test on NCI-H322M lung it was 55.5%; with HOP-62 NSCLC, 55.9%; with NCI-H460 lung, 40.4%; in the test on HOP-92 NSCLC, 42.9%. Also, the growth with NCI-H522 lung was 47.5%; with A549/ATCC NSCLC it was 49.3%; with 786-0 renal, 84.6%; in the test with COLO 205 colon, 73.7%; in the test on DU-145 prostate, 78.1%; with K-562 leukemia it was 39.9%. The growth in the test on MALME-3M melanoma was 61.3%; in the test with MDA-MB-231 breast it was 37.5%; with RXF 393 renal, 72.9%; with SF-268 CNS, 66.7%; in the test with SF-295 CNS, 95.3%; in the test with SF-539 CNS, 91.9%. Besides, the growth with UACC-257 melanoma was 88.1%; in the test on M14 melanoma it was 76.7%.

`O=C(/C=C/c1ccccc1)n1c(-c2ccc(Cl)cc2)nc2ccccc21`: the growth in the test with NCI-H23 lung is -24.5% (active); in the test on NCI-H226 lung, -55.3% (active); in the test with NCI-H322M lung, 45%; in the test with HOP-62 NSCLC it was -48.8% (active); with NCI-H460 lung, 0.538% (active); with HOP-92 NSCLC it was -39.4% (active). Also, the growth in the test on NCI-H522 lung was -72.4% (active); in the test with A549/ATCC NSCLC it was -4.99% (active); in the test with 786-0 renal it was -17.7% (active); in the test on COLO 205 colon, -60.8% (active); in the test on DU-145 prostate it was 11.1%; with K-562 leukemia, 39.8%. Moreover, the growth in the test with MALME-3M melanoma was 15.9%; in the test on MDA-MB-231 breast, -26.5% (active); in the test on RXF 393 renal it was -65.2% (active); in the test on SF-268 CNS, -11.9% (active); with SF-295 CNS it was -52% (active); in the test with SF-539 CNS, -48.4% (active). The growth is -64.4% (active) in the test with UACC-257 melanoma and -37.3% (active) in the test with M14 melanoma.
